# Measurements from PubChem BioAssay AID602252 (Broad Institute, 2012).
# About 2,700 (0.9%) of roughly 300,000 compounds were called active.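 Rule for the calls: active = mean inhibition of at least 30% with at least half of replicates also reaching 30%; inconclusive = no clear call, values can overlap the other calls; inactive = the rest.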 What follows is part of a selection rich in actives, with near analogues and random picks from the rest.
# Target: Golgi-associated PDZ and coiled-coil motif-containing protein (Homo sapiens) (UniProt Q9HD26)
# Assay: untagged CAL PDZ binding inhibitors, primary screen, biochemical, fluorescence polarization, HTS (AID 602252);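 note: 0% = DMSO neutral control and 100% = excess unlabeled competitor peptide PRC23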
# Details: purified CAL PDZ, TMR-peptide fluorescence polarization, 1 h; at 24.9 µM; active compounds read high
row,Structure (SMILES),inhibition
1,CC1CN(C(=O)c2ccc([N+](=O)[O-])s2)CC(C)O1 (stereo not given),0.023% (inactive)
2,Nn1c(Cc2cccc3ccccc23)nnc1SCC(=O)N1CC(=O)Nc2ccccc21,1.45% (inactive)
3,CC(=O)N1CCN(C(=O)C2(NC(=O)Nc3ccc(C)cc3)CCCCC2)CC1,48% (active)
4,CSCCC(NS(=O)(=O)c1ccc(C)cc1)C(=O)N1CCCC1 (stereo not given),68.8% (active)
5,Cc1cccc(C)c1NC(=O)CNC(=O)C1CCCC1,-2.92% (inactive)
6,O=C(CSc1nc2ccccc2c(=O)n1Cc1ccc(F)cc1)NCC1CCCO1 (stereo not given),0.714% (inactive)
7,O=[N+]([O-])c1ccc(COc2ccccc2CN2CCOCC2)cc1,0.702% (inactive)
8,CCCCn1c(=S)[nH]c2ccccc2c1=O,-2.2% (inactive)
9,CSc1ncccc1C(=O)N1CCCC(CCC(=O)NCc2ccccc2F)C1 (stereo not given),4.75% (inactive)
10,COc1ccc(N2CCN(C(CNS(=O)(=O)c3ccc(C)cc3)c3ccccc3)CC2)cc1 (stereo not given),-2.12% (inactive)
11,O=C(O)c1ccc(/C=C2\SC(=S)N(NC(=O)c3ccc(Br)cc3)C2=O)cc1,15.4% (inactive)
12,CN(c1ccc(C(=O)N2CCc3ccccc3C2)cc1)S(C)(=O)=O,3.47% (inactive)
13,Cc1nn(-c2ncccn2)c2c1C(=O)CC(C)(C)C2Br (stereo not given),0.781% (inactive)
14,C=CC(COCc1ccccc1)N(CC(=O)OC)S(=O)(=O)c1cc(Br)ccc1OC (stereo not given),-5.08% (inactive)
15,O=C(N[C@@H]1C/C=C\C[C@@H](CC(=O)N(CCO)Cc2ccccc2)C(=O)N[C@H](Cc2ccccc2)COC1=O)OCC1c2ccccc2-c2ccccc21,14.1% (inactive)
16,Cc1c(Cl)cccc1NC(=S)NCc1ccc2c(c1)OCO2,51.1% (active)
17,Cn1cccc1/C=C1\SC(=S)N(NC(=O)c2ccc(Cl)cc2)C1=O,64.1% (active)
18,CC(C)(C)C(=O)Nc1cccc(-c2ccc[nH]2)n1,-1.63% (inactive)
19,CC(C)Cn1cnc2c(SCc3ccc(Cl)cc3)nc(N)nc21,-5.42% (inactive)
20,CCOc1ccc(C(=O)Nc2ccc(S(=O)(=O)Nc3cc(C)on3)cc2)cc1,-5.22% (inactive)
21,COc1ccc(CCC(=O)Nc2ccc(Cl)c(S(=O)(=O)N3CCOCC3)c2)cc1OC,-22.4% (inactive)
22,O=C(C[C@H]1C[C@H](C(=O)N2CCOCC2)[C@@]2(CCC3CCCC3)c3[nH]c4ccc(Cl)cc4c3CCN2C1=O)NCc1ccco1,4.95% (inactive)
23,COC1=CC(=O)OC(c2ccc(OC)cc2)C1 (stereo not given),45% (active)

row,Structure (SMILES),inhibition
1,Cc1cccc(NC(=O)/C(=C\c2ccco2)NC(=O)c2ccccc2)c1,79.4% (active)
2,CN(CCc1ccccc1)C(=O)c1cccc(NC(=O)Cc2ccc([N+](=O)[O-])cc2)c1,0.702% (inactive)
3,CCOC(=O)c1ccc(NC(=S)Nc2cc(C)cc(C)n2)cc1,-17% (inactive)
4,O=C1NCC(Nc2ccccc2)C(=O)N1 (stereo not given),1.56% (inactive)
5,Cc1cccc(OCC(=O)OCC(=O)Nc2ccc(Cl)cn2)c1,74.8% (active)
6,CC1Cc2ccccc2N1S(=O)(=O)c1cccc(C(=O)NCC(c2ccco2)N2CCCC2)c1 (stereo not given),1.18% (inactive)
7,COc1ccc(C(=O)CSc2nnc(COc3ccccc3)n2Cc2ccco2)cc1,-1.09% (inactive)
8,O=C(Nc1c(Br)cc2c(c1Br)Cc1ccccc1-2)C(F)(F)F,-4.34% (inactive)
9,COc1cc(/C=C/c2ccc(/C=C/c3cc(OC)c(OC)c(OC)c3)cc2)cc(OC)c1OC,-6.47% (inactive)
10,O=C(NC1CCCCC1)N1CCc2[nH]c3ccccc3c2C1,73.4% (active)
11,O=C(NC(=S)Nc1ccc(Br)cc1F)C1CCCCC1,-6.68% (inactive)
12,COc1cc(OC)cc(-c2cc3ccc(F)cc3cn2)c1,-1.91% (inactive)
13,OCCC1CN(Cc2ccc3nsnc3c2)CCN1C1CCCCC1 (stereo not given),77% (active)
14,CC(C)c1ccc(C=NNc2ccc([N+](=O)[O-])cn2)cc1,-3.5% (inactive)
15,CC/C(=C(/c1ccccc1)c1ccc(OCC[N+](C)(C)C)cc1)c1ccccc1,5.44% (inactive)
16,Cc1cc(OCCCC(=O)Nc2cc(S(=O)(=O)N3CCOCC3)ccc2N2CCOCC2)ccc1Cl,-3.89% (inactive)
17,O=C(Cn1cnc2c(cnn2-c2ccccc2)c1=O)NCc1ccccc1,2.18% (inactive)
18,Cc1ccc(S(=O)(=O)NCCC(=O)Nc2ccc(C)c(Cl)c2)cc1C,-1.6% (inactive)
19,CCOC(=O)c1nnn(-c2nc(OC)nc(N(C)C)n2)c1-c1ccccc1,14.6% (inactive)
20,CN(C(=O)c1cccc(NC(=O)Cc2ccc([N+](=O)[O-])cc2)c1)C1CCC1,-2.37% (inactive)
21,O=C(CSc1nc2ccccc2c(=O)n1-c1ccccc1F)N1CCOCC1,-2.27% (inactive)
22,CC(=NNC(=S)N1CCCCCC1)c1ccccn1,-1.44% (inactive)
23,O=c1[nH]c2ccc(S(=O)(=O)N3CCCC3)cc2[nH]1,-3.37% (inactive)

row,Structure (SMILES),inhibition
1,Cn1c(SCC(=O)Nc2ccc(Br)cc2F)nnc1-c1ccco1,-0.672% (inactive)
2,CSCCC(NS(=O)(=O)c1ccc(C)cc1)C(=O)N(C)CC(=O)Nc1ccccc1Br (stereo not given),0.255% (inactive)
3,COc1ccc(S(=O)(=O)N2CCc3ccccc32)cc1C(=O)Nc1cc(S(C)(=O)=O)ccc1Cl,-5.31% (inactive)
4,COc1ccc(CC(NC(C)=O)C(=O)NC2CCN(C(=O)C3CC3)CC2)cc1OC (stereo not given),5.28% (inactive)
5,O=C(c1cccc(S(=O)(=O)N2CCCCCC2)c1)N1CCN(Cc2ccccc2)CC1,-6.1% (inactive)
6,CC(C)N(Cc1nnc(-c2ccccc2Br)o1)C(=O)c1cc(Cl)nc2ccccc12,2.14% (inactive)
7,CCOC(=O)c1sc(NC(=O)c2cc(S(=O)(=O)N3CCOCC3)ccc2C)nc1C,-2.78% (inactive)
8,CC(C)(C)OC(=O)C[C@@H]1C/C=C\C[C@@H](CC(=O)N[C@H](CO)Cc2ccccc2)C(=O)NCCOC1=O,-9.11% (inactive)
9,COC(=O)[C@]1(Cc2ccccc2)N[C@H](CN(C)S(=O)(=O)c2ccc(F)cc2)[C@@H]2C(=O)N(Cc3ccccc3)C(=O)[C@@H]21,-4.16% (inactive)
10,CCOC(=O)c1c(-c2cccc(C)c2)csc1NC(=O)c1c(-c2ccccc2)noc1C,-0.763% (inactive)
11,CCc1cc(C(=O)Nc2nnc(C3CC3)s2)sc1C,-1.8% (inactive)
12,Cc1cccc(OCC(O)CN2CCN(S(=O)(=O)c3ccc(C)cc3C)CC2)c1 (stereo not given),1.68% (inactive)
13,Cc1ccc(-c2cc(C(=O)N3CCc4ccccc4C3)no2)cc1,1.04% (inactive)
14,O=C1/C(=C\c2ccc([N+](=O)[O-])cc2)CS(=O)(=O)C/C1=C/c1ccc([N+](=O)[O-])cc1,-4.54% (inactive)
15,O=C(Nc1nnc(SCc2ccccc2Cl)s1)c1cccc([N+](=O)[O-])c1,-3.54% (inactive)
16,O=C(NCc1cccs1)C1CCN(S(=O)(=O)c2ccc3c(c2)OCCO3)CC1,-6.83% (inactive)
17,COc1ccc(-c2c(-c3cc(OC)cc(OC)c3)n(C)c3ccc(-c4ccn[nH]4)cc23)cc1,-3.15% (inactive)
18,CN(C(=O)c1cccc(NC(=O)C2CCN(C(=O)OC(C)(C)C)CC2)c1)C1CCC1,-3.04% (inactive)
19,C/C=C/c1ccc(OCC(=O)NNC(=O)CN(C)S(=O)(=O)c2ccc(C)cc2)c(OC)c1,-0.216% (inactive)
20,COc1ccc(OCC(=O)N2CCN(C(=O)COc3ccccc3)CC2)cc1,-1.31% (inactive)
21,COc1ccc(Nc2ncnc3sc(-c4ccccc4)cc23)c(OC)c1,179% (active)
22,Cc1ccc(S(=O)(=O)NCCC(=O)NCc2ccc(Cl)cc2)cc1C,66.1% (active)
23,CCNC(=S)Nc1ccc(OC(F)(F)F)cc1,-0.766% (inactive)

row,Structure (SMILES),inhibition
1,Cc1cc(C(=O)COc2ccc(Br)cc2F)c(C)n1C1CC1,-6.1% (inactive)
2,O=[N+]([O-])c1ccc(NS(=O)(=O)c2ccccc2)c(Cl)c1,-10.2% (inactive)
3,Cc1cc(-n2nc(C)cc2C)n2ncc(-c3ccccc3)c2n1,-1.01% (inactive)
4,COc1cccc(CNC(=O)CCC2CCCN(C(=O)c3ccoc3C)C2)c1 (stereo not given),56.3% (active)
5,COc1cc(/C=C/C(=O)Nc2ccc(OC)c(S(=O)(=O)N3CCOCC3)c2)ccc1OCC#N,-3.83% (inactive)
6,CCCCNC(=O)C(C)N(CCN(C)C)C(=O)CCCN1C(=O)NC(c2ccc(Cl)cc2)C(C(=O)OCc2ccccc2)=C1C (stereo not given),-4.12% (inactive)
7,CCN1CCC(O)(/C=C/c2ccc(C)cc2)C(C(=O)/C=C/c2ccc(C)cc2)C1 (stereo not given),8.48% (inactive)
8,O=C(COC(=O)C12CC3CC(CC(O)(C3)C1)C2)NC12CC3CC(CC(C3)C1)C2,-5.51% (inactive)
9,COc1ccc(NC(=O)C(C)N2c3cccc4cccc(c34)S2(=O)=O)c(OC)c1 (stereo not given),62.5% (active)
10,COc1ccc(N=Cc2c(O)[nH]c3ccccc23)cc1OC,0.564% (inactive)
11,COc1ccc(C(=O)OCc2cc(=O)n3ccsc3n2)cc1F,-3.31% (inactive)
12,CC1(C)CC(N2CCN(C(c3ccccc3)c3ccccc3)CC2)=CC(=[N+]2CCCCC2)C1,46.7% (active)
13,FC(F)(F)c1ccc(-c2cccc3c2C2CC3CCN2Cc2ccccc2)cc1 (stereo not given),-2.76% (inactive)
14,CC(=O)NC(=S)Nc1ccc(NC(=S)NC(=O)c2ccc([N+](=O)[O-])cc2)cc1,56.3% (active)
15,Cc1ccc(S(=O)(=O)NCCC(c2ccccc2)c2ccccc2)cc1C(=O)O,3.3% (inactive)
16,O=C1/C(=C\c2ccc(O)cc2)CCC1CNc1ccc(Cl)cc1 (stereo not given),-2.09% (inactive)
17,COC(=O)Cc1c(-c2[nH]c3ccccc3c2CC(=O)OC)[nH]c2ccccc12,-2.69% (inactive)
18,CN(C)C(CNC(=O)c1cc2ccccc2o1)c1ccccc1 (stereo not given),-5.09% (inactive)
19,CCCCn1c(=S)[nH]c2cc(S(=O)(=O)N3CCCCC3)ccc21,1.64% (active)
20,Cc1ccc(S(=O)Cc2ccc(C(=O)N3CCN(C4CCCCC4)CC3)o2)cc1 (stereo not given),-1.71% (inactive)
21,Cc1c(NC(=O)CCCOc2ccccc2)cccc1[N+](=O)[O-],47.4% (active)
